Values joined by “and” are separate entries in the source; they are usually repeats but may differ in a detail not shown here. Equal values may be shown once. Inconclusive results are not listed. More than one record can exist for a structure, and the calls need not agree. Active and inactive are the calls of the source. Unless noted, calls follow the shape of the dose curve; as a rule, active = well fitted curve in the direction sought with a large enough effect in the repeat runs; inconclusive = weak or mixed curves; inactive = no such curve, though single readings can be large; an effect the other way counts as inactive or inconclusive.

The nature of test [1]: qHTS assay to identify small molecule agonists of the hypoxia (HIF-1) signaling pathway - cell viability counter screen (AID 1224844; calls by dose curve; also: nearly all actives have a fitted effect of over 50% in size). The procedure, abridged:
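Luminescent ATP content (CellTiter-Glo, 30 min, room temperature) served as the viability measure in HRE-bla ME-180 cells exposed to compounds for 17 hrs in low-serum medium (0.5% dialyzed FBS).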

Test [2] is described as follows: qHTS assay to identify small molecule agonists of the hypoxia (HIF-1) signaling pathway (AID 1224846; active = well fitted activation curve with a large enough effect in the signal ratio in the repeat runs, not every such curve was filed as active; the % refers to the signal ratio). The procedure, abridged:
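Measured by blue/green FRET after loading CCF4-AM: beta-lactamase expressed from a hypoxia response element in ME-180 cells. Test agents were delivered in DMSO and left 17 hrs; cells had been plated 5 hrs earlier in low-serum (0.5% dialyzed FBS) medium.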
In general terms: qHTS replaces the single test concentration by a dilution series.

The nature of test [3]: qHTS assay to identify small molecule agonists of H2AX - cell viability counter screen (AID 1224847; calls by dose curve; also: nearly all actives have a fitted effect of over 30% in size; also: potency is read from the fitted curve at half-maximal effect). The procedure, abridged: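 Counter-screen for viability: CellTiter-Glo ATP luminescence read after 3 h compound treatment (15-point titration, 0.76% DMSO final) of CHO-K1 cells at 37C, with 30 min room-temperature reagent incubation.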
A short description of test [4]: qHTS RealTime-Glo MT Cell Viability Assay in HepG2 cells - 24 hour (AID 1224867). Also: nearly all actives have a fitted effect of over 50% in size. The procedure, abridged:
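HepG2 cells were seeded at 600 cells/well together with NanoLuc luciferase and a cell-permeant prosubstrate, preincubated 5 h at 37 C/5% CO2, then pin-dosed with compounds in DMSO. Nonlytic luminescence from viable cells was read at each time point.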

Test [5] in a line: qHTS RealTime-Glo MT Cell Viability Assay in HEK293 cells - 32 hour (AID 1224868). Also: top concentration of the series differs between compounds; nearly all actives have a fitted effect of over 50% in size. The gist of the method:
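HEK293 cells were seeded at 600 cells/well together with NanoLuc luciferase and cell-permeant prosubstrate, preincubated 5 h at 37 C/5% CO2, then given compound in DMSO by pintool. Luminescence from viable-cell prosubstrate reduction was read repeatedly over 40 h.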

Test [6] is described as follows: A CellTox Green Cytotoxicity Assay to monitor cytotoxicity in HEK293 cells - 0 hour (AID 1224869). Also: nearly all actives have a fitted effect of over 50% in size. Also: potency is read from the fitted curve at half-maximal effect. The gist of the method: (§1)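 Each value comes from one timepoint of a single continuous run in which HEK293 cells with CellTox Green were exposed to compound for up to 40 h at 37 C, dye fluorescence rising with cell death.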
A short description of test [7]: qHTS RealTime-Glo MT Cell Viability Assay in HepG2 cells - 40 hour (AID 1224870). Also: nearly all actives have a fitted effect of over 50% in size. The procedure, abridged:
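HepG2 cells (600/well) mixed with RealTime-Glo MT reagent, settled 5 h at 37 C/5% CO2 before compound addition. Nonlytic NanoLuc luminescence from viable-cell prosubstrate reduction read repeatedly during 40 h treatment at 37 C.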

Test [8] in a line: A CellTox Green Cytotoxicity Assay to monitor cytotoxicity in HEK293 cells - 40 hour (AID 1224871). Also: nearly all actives have a fitted effect of over 45% in size. Also: potency is read from the fitted curve at half-maximal effect. The gist of the method:
as §1

Test [9] is described as follows: qHTS assay to identify small molecule agonists of the estrogen related receptor (ERR) signaling pathway from Tox21 library (AID 1224849; calls by dose curve; also: nearly all actives have a fitted effect of over 15% in size). To be noted: ERR reporter cell line, ONE-Glo luciferase, 18 h. The procedure, abridged:
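We plated ERR reporter cells, waited 6 h, added compounds in DMSO by pin tool and incubated them 18 h at 37 C. ONE-Glo was then added and luminescence read after 30 min.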
% is scaled to controls: 0 for no effect and ±100 for the full control effect.

Take `C/C=C/c1ccc2c(c1)OCO2`: the Potency entry in [1], in test [3], in test [5], in test [6] and in [8] was “inactive” each time. Further, the outcome in test [2], in test [4] and in test [7] was inactive.
With `N#Cc1cccc(C#N)c1`, the Potency result in test [1], in test [3], in test [5], in test [6] and in [8] was “inactive” each time. Also, the outcome in test [2], in test [4] and in test [7] was inactive.
Regarding `O=C(O)CCCc1ccc(N(CCCl)CCCl)cc1`, the Potency entry in [1], in [3], in test [6] and in [8] was “inactive” each time. Moreover, the molecule was called inactive in [2], in test [4] and in test [7].
With `CCOc1ccc(N)cc1`, the Potency result in [1], in [3], in test [5], in test [6] and in test [8] was “inactive” in each case. In addition, the molecule was classed as inactive in [2], in test [4] and in [7]. Also, the activity change, positive = activation in test [9] (at 92.4 µM (top of the series)) is -23.9% (inactive) and -14.2% (inactive).
As for `COc1nc(NC(C)C)nc(NC(C)C)n1`, the Potency result in test [1], in [3], in [5], in test [6] and in test [8] was “inactive” in each case. The molecule was called inactive in test [2], in [4] and in test [7]. For the same molecule, the activity change, positive = activation in [9] (at 92.4 µM (top of the series)) is 1.12% (inactive) and 6.24% (inactive).
In the case of `CCOC(=O)CC(SP(=O)(OC)OC)C(=O)OCC` (stereo not drawn), the Potency result in test [1], in [3], in test [5], in test [6] and in test [8] was “inactive” throughout. Further, the outcome in [2], in test [4] and in [7] was inactive.
Turning to `CN(C)C(=O)Nc1cccc(C(F)(F)F)c1`, the Potency result in test [1], in [3], in [5], in test [6] and in test [8] was “inactive” each time. In addition, the result in test [2], in test [4] and in test [7] was inactive.
For the molecule `Nc1ccc([As](=O)(O)O)cc1`, the Potency entry in test [1], in test [3], in [5], in test [6] and in test [8] was “inactive” in each case. Moreover, the call in test [2], in [4] and in [7] was inactive.
As to `Oc1c(Br)cc(Br)cc1Br`, the Potency result in test [1], in test [3], in test [5], in test [6] and in test [8] was “inactive” in each case. Besides, the result in test [2], in test [4] and in [7] was inactive.
Consider `Cc1ccccc1N`, for which the Potency entry in test [1], in [3], in test [5], in test [6] and in test [8] was “inactive” throughout. Further, the molecule was classed as inactive in test [2], in test [4] and in test [7].
For `O=[N+]([O-])c1ccc(Cl)cc1`, the Potency result in test [1], in test [3], in test [5], in test [6] and in test [8] was “inactive” each time. For the same molecule, the result in test [2], in test [4] and in test [7] was inactive.
As to `Cl/C=C/Cl`, the Potency result in test [1], in test [3], in [5], in test [6] and in test [8] was “inactive” each time. Besides, the molecule was classed as inactive in test [2], in test [4] and in test [7].
Take `NNc1ccccc1`: the Potency result in test [1], in [3], in [5], in [6] and in test [8] was “inactive” each time. Moreover, the molecule was called inactive in test [2], in test [4] and in test [7].
With `[N-]=[N+]=CC(=O)OC[C@H](N)C(=O)O`, the Potency entry in [1], in [3], in test [5] and in test [8] was “inactive” each time. Further, the activity change, positive = activation in test [9] (at 42.5 µM (top of the series)) was 3.09% (inactive); in [9] (at 92.4 µM (top of the series)), 5.95% (inactive). Also, the molecule was called inactive in [4] and in test [7]. In [6], the Potency was 38.9 µM (active) and inactive.
As to `Cc1cccc(N)c1`, the Potency entry in test [1], in test [3], in test [5], in test [6] and in [8] was “inactive” in each case. Also, the activity change, positive = activation in [9] (at 92.4 µM (top of the series)) was 7.86% (inactive) and 1.47% (inactive) and 12% (inactive). Moreover, the call in test [4] and in test [7] was inactive.
As to `CC(=O)C1CCOC1=O` (stereo not drawn), the Potency result in [1], in test [3], in [5], in [6] and in test [8] was “inactive” throughout. Besides, the outcome in [2], in [4] and in test [7] was inactive.
For the molecule `ClCCOCCCl`, the Potency result in test [1], in test [3], in [5], in [6] and in [8] was “inactive” throughout. Besides, the molecule was called inactive in test [2], in [4] and in test [7].
On to `CCOP(=S)(OCC)Oc1ccc([N+](=O)[O-])cc1`, for which the Potency result in test [1], in [3], in test [5], in [6] and in test [8] was “inactive” in each case. The call in test [2], in test [4] and in test [7] was inactive.
Take `OCc1ccco1`: the Potency entry in test [1], in test [3], in test [5], in [6] and in test [8] was “inactive” throughout. Further, the molecule was called inactive in test [2], in test [4] and in [7]. Besides, in test [9] (at 92.4 µM (top of the series)), the activity change, positive = activation is 4.84% (inactive).
Turning to `C[C@H]1C(=O)O[C@@H]2CCN3CC=C(COC(=O)[C@](C)(O)[C@]1(C)O)[C@H]23`, the Potency entry in test [1], in test [3], in test [5], in [6] and in test [8] was “inactive” in each case. Besides, the molecule was classed as inactive in test [4] and in [7].
On to `c1ccc2c(c1)CCCC2`, for which the Potency result in test [1], in test [3], in [5], in test [6] and in [8] was “inactive” throughout. The call in test [2], in [4] and in test [7] was inactive.
Regarding `N#CN=C(N)N`, the Potency entry in test [1], in test [3], in test [5], in test [6] and in test [8] was “inactive” throughout. Further, the result in [2], in test [4] and in test [7] was inactive.
As to `CC12CC1(C)C(=O)N(c1cc(Cl)cc(Cl)c1)C2=O` (stereo not drawn), the Potency result in test [1], in test [3], in test [5], in test [6] and in test [8] was “inactive” throughout. Besides, the molecule was classed as inactive in test [2], in test [4] and in test [7].
For `CC(C)CCCCCCOC(=O)c1ccccc1C(=O)OCCCCCCC(C)C`, the Potency result in test [1], in test [3], in test [5], in test [6] and in [8] was “inactive” throughout. Further, the molecule was called inactive in [2], in test [4] and in [7].
In the case of `CC(C)c1cccc(C(C)C)c1O`, the Potency entry in [1] and in test [5] was “inactive” each time. In addition, the Potency is 50.5 µM (active) and inactive in [3]; “inactive and 38.9 µM (active)” in [6]; 24.5 µM (active) and 43.6 µM (active) and inactive in test [8]. Besides, the activity change, positive = activation in test [9] (at 42.5 µM (top of the series)) is -0.995% (inactive); in [9] (at 92.4 µM (top of the series)), -9.76% (inactive) and -27.6% (inactive). Moreover, the outcome in [4] and in test [7] was inactive.

These data come from PubChem BioAssay (Tox21).
